The values below come from PubChem BioAssay (Tox21).

Experiment [1] can be described thus: qHTS assay to identify small molecule antagonists of the glucocorticoid receptor (GR) signaling pathway - cell viability counter screen (AID 720693). Note: nearly all actives have a fitted effect of over 55% in size.
A short description of experiment [2]: qHTS assay for identifying genotoxic compounds that show differential cytotoxicity against isogenic chicken DT40 cell lines with known DNA damage response pathways - wild type cell line (AID 743012). Note: nearly all actives have a fitted effect of over 60% in size. Note: potency is the fitted concentration of half-maximal effect. In outline:
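300 wt DT40 cells/well; cpd (DMSO) pintool-transferred after ~0.5 h at 37 C/5% CO2; 40 h incubation; CellTiter-Glo added, 30 min RT; luminescence read.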
Background: Quantitative high-throughput screening tests each substance at several concentrations.

Experiment [3] in a line: qHTS assay for identifying genotoxic compounds that show differential cytotoxicity against isogenic chicken DT40 cell lines with known DNA damage response pathways - Rev3 mutant cell line (AID 743014). Note: nearly all actives have a fitted effect of over 55% in size. Note: potency is the fitted concentration of half-maximal effect.
A short description of experiment [4]: qHTS assay for identifying genotoxic compounds that show differential cytotoxicity against isogenic chicken DT40 cell lines with known DNA damage response pathways - Rad54/Ku70 mutant cell line (AID 743015). Note: nearly all actives have a fitted effect of over 60% in size. Note: potency is the fitted concentration of half-maximal effect.
Experiment [5] can be described thus: qHTS assay to identify small molecule antagonists of the androgen receptor (AR) signaling pathway - cell viability counter screen (AID 743033; note: nearly all actives have a fitted effect of over 45% in size).
Experiment [6] can be described thus: qHTS assay to identify small molecule antagonists of the androgen receptor (AR) signaling pathway using the MDA cell line - cell viability counter screen (AID 743041; note: nearly all actives have a fitted effect of over 45% in size). In outline: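 Cytotoxicity counter screen: MDA-kb2 AR-luc cells, compound + R1881, 16 h, 37C, 0% CO2; CellTiter-Fluor added at 15.5 h, fluorescence read after 30 min.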
Experiment [7] can be described thus: qHTS assay to identify small molecule antagonists of the thyroid receptor (TR) signaling pathway - cell viability counter screen (AID 743064). Note: nearly all actives have a fitted effect of over 50% in size. Note: potency is the fitted concentration of half-maximal effect. In outline:
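Viability of T3-stimulated (1 nM final) GH3.TRE-Luc cells is measured by CellTiter-Fluor fluorescence after 23.5 h compound exposure at 37 °C plus 30 min reagent incubation.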

Experiment [8] can be described thus: qHTS assay to identify small molecule antagonists of the thyroid receptor (TR) signaling pathway (AID 743065). Note: nearly all actives have a fitted effect of over 55% in size. Note: potency is the fitted concentration of half-maximal effect. In outline: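 GH3.TRE-Luc rat pituitary cells (two TREs driving luciferase) were dosed with compound, then stimulated with 1 nM T3 (final) for 23.5 h at 37 C. ONE-Glo luminescence was the read-out, with CellTiter-Fluor fluorescence as the cytotoxicity counter-screen.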

Experiment [9] concerns thyroid hormone receptor (rat, GH3 cells). Kind of experiment: qHTS assay to identify small molecule agonists of the thyroid receptor (TR) signaling pathway (AID 743066; calls by dose curve).
The target of experiment [10] is Estrogen receptor (Homo sapiens) (UniProt P03372). Kind of experiment: qHTS assay to identify small molecule antagonists of the estrogen receptor alpha (ER-alpha) signaling pathway (AID 743069; active = well fitted curve in the direction sought with a large enough effect in the signal ratio in the repeat runs, not every such curve was filed as active; the % refers to the signal ratio). In outline: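 Beta-lactamase FRET fluorescence is read after 2 hr at room temperature with LiveBLAzer B/G substrate. Before that, ER-alpha-bla HEK293 cells sit 4 hr after plating, then receive compound plus 17beta-estradiol and incubate 18 hr at 37C.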
Estrogen receptor (Homo sapiens), sequence (P03372 whole entry, looked up): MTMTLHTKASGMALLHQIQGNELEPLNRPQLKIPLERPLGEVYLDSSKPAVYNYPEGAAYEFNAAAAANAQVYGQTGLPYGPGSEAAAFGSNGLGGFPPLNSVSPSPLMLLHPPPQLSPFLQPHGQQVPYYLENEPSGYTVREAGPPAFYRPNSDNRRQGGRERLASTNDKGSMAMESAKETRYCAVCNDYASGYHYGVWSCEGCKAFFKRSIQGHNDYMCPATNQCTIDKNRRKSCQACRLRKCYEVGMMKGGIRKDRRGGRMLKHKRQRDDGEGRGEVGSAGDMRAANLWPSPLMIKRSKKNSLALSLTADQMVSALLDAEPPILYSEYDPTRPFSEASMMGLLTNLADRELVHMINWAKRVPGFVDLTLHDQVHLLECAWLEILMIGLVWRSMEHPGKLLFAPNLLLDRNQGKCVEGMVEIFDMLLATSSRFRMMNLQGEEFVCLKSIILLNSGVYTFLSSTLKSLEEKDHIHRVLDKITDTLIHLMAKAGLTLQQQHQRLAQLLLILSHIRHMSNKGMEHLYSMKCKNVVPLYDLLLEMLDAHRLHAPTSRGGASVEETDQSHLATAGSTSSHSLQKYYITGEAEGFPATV

Experiment [11] in a line: qHTS assay to identify small molecule antagonists of the estrogen receptor alpha (ER-alpha) signaling pathway - cell viability counter screen (AID 743074; calls by dose curve;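 note: HEK293 cells carrying ER-alpha-UAS-bla reporter stimulated with 17beta-estradiol; nearly all actives have a fitted effect of over 45% in size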).
Experiment [12] concerns the target Estrogen receptor (Homo sapiens) (UniProt P03372). Nature of the experiment: qHTS assay to identify small molecule agonists of the estrogen receptor alpha (ER-alpha) signaling pathway (AID 743075; calls by dose curve;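 note: HEK293 GripTite cells with ER-alpha and UAS-driven beta-lactamase reporter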).
For experiment [13] the target is unchanged. Kind of experiment: qHTS assay to identify small molecule agonists of the estrogen receptor alpha (ER-alpha) signaling pathway using the BG1 cell line (AID 743079). Note: nearly all actives have a fitted effect of over 20% in size.
The nature of experiment [14]: qHTS assay to identify small molecule antagonists of the estrogen receptor alpha (ER-alpha) signaling pathway using the BG1 cell line (AID 743080; calls by dose curve; note: series mostly up to about 70 µM; nearly all actives have a fitted effect of over 25% in size). In outline:
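Antagonist mode: compounds in DMSO were pinned onto BG1-Luc-4E2 cells alongside 17beta-estradiol agonist, incubated 21.5 h, and ERE-driven luciferase measured with ONE-Glo. Cytotoxicity was multiplexed using CellTiter-Fluor fluorescence.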

A short description of experiment [15]: qHTS assay to identify small molecule antagonists of the estrogen receptor alpha (ER-alpha) signaling pathway using the BG1 cell line - cell viability counter screen (AID 743081).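 Note: compound given together with 17beta-estradiol as the ER stimulus; series mostly up to about 70 µM; nearly all actives have a fitted effect of over 45% in size.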
The target of a further experiment is Aromatase (Homo sapiens) (UniProt P11511). Nature of the experiment: qHTS assay to identify aromatase inhibitors (AID 743083). Note: series mostly up to about 70 µM; nearly all actives have a fitted effect of over 55% in size.
Aromatase (Homo sapiens), sequence (P11511 whole entry, looked up): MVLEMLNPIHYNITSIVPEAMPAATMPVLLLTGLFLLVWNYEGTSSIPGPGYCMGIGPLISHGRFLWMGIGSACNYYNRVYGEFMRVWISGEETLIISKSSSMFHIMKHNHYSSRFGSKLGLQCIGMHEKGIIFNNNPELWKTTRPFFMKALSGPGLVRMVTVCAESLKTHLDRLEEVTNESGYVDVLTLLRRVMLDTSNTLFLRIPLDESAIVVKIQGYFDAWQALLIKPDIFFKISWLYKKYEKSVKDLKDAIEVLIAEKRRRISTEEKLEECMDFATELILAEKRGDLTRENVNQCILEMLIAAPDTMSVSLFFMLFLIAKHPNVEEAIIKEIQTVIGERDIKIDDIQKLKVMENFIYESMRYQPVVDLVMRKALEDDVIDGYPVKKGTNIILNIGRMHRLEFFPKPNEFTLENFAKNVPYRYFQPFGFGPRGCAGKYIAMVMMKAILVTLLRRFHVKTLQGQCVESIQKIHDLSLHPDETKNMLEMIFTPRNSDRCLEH
The target in experiment [16] is Androgen receptor (Homo sapiens) (UniProt P10275). Kind of experiment: qHTS assay to identify small molecule antagonists of the androgen receptor (AR) signaling pathway (AID 743035; active = well fitted inhibition curve with a large enough effect in the signal ratio in the repeat runs, not every such curve was filed as active; the % refers to the signal ratio). A digest of the protocol: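 In this cell-based reporter screen, compounds were tested in concentration series against R1881-activated HEK293 cells expressing beta-lactamase under UAS control; after 16 h at 37C, FRET substrate was added and fluorescence read 2 h later.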
Androgen receptor (Homo sapiens), sequence (P10275 whole entry, looked up): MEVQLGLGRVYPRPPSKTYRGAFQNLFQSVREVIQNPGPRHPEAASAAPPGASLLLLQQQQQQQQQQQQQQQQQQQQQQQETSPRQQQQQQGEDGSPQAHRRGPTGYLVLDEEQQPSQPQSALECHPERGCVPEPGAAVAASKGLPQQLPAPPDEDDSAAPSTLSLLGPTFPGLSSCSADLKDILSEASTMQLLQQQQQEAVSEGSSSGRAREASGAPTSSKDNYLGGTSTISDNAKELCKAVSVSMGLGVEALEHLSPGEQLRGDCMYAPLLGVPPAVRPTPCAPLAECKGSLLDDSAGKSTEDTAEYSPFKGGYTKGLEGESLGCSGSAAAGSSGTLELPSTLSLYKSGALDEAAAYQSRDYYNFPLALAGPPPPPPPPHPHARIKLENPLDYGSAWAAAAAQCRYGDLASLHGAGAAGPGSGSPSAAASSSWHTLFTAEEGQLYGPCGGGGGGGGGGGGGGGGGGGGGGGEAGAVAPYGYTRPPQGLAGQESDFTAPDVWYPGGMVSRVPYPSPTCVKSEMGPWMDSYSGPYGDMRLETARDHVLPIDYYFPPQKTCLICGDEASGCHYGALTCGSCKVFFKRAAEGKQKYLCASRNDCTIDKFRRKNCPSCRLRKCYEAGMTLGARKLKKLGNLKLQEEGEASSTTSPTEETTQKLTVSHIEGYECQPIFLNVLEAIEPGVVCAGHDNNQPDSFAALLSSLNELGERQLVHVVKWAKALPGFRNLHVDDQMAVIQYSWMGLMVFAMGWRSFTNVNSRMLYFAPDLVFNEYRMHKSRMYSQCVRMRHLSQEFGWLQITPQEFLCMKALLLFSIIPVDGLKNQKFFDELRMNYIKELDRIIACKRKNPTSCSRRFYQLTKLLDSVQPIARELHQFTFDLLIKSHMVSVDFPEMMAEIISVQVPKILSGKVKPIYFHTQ

The target is the same in experiment [17]. Kind of experiment: qHTS assay to identify small molecule agonists of the androgen receptor (AR) signaling pathway (AID 743036; active = well fitted activation curve with a large enough effect in the signal ratio in the repeat runs, with a control signal flat, not every such curve was filed as active; the % refers to the signal ratio). In outline:
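Screening used 2,000 AR-bla HEK293 cells per well, treated 16 h at 37C with test compounds in DMSO alongside positive and DMSO-only controls; beta-lactamase activity was then read by LiveBLAzer B/G FRET fluorescence after 2 h at room temperature.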

Experiment [18] has the same target. Nature of the experiment: qHTS assay to identify small molecule agonists of the androgen receptor (AR) signaling pathway using the MDA cell line (AID 743040; note: nearly all actives have a fitted effect of over 20% in size). In outline: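 Luciferase read-out, ONE-Glo, 30 min RT. Cells: MDA-kb2 AR-luc, MMTV promoter with AR and GR response elements. Compound exposure 16 h, 37C, 0% CO2, after 5 h pre-incubation. qHTS agonist mode.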

For experiment [19] the target is unchanged. Kind of experiment: qHTS assay to identify small molecule antagonists of the androgen receptor (AR) signaling pathway using the MDA cell line (AID 743042; note: nearly all actives have a fitted effect of over 55% in size). A digest of the protocol:
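MDA-kb2 breast carcinoma cells carrying MMTV-luciferase (AR/GR responsive) were co-treated with compounds and the agonist R1881 for 16 h at 37C. Inhibition read as ONE-Glo luminescence; CellTiter-Fluor fluorescence measured in parallel for cytotoxicity.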

Records with an inconclusive call do not appear. Activity calls are given as the source filed them. Unless noted, calls come from the whole dose curve; as a rule, active = well fitted curve in the direction sought with a large enough effect in the repeat runs; inconclusive = weak or mixed curves; inactive = no such curve, though single readings can be large; an effect the other way counts as inactive or inconclusive.

As to `CCN(CC)S(=O)(=O)c1ccc(C(=O)O)cc1`, the outcome in experiment [1], in [5], in [11] and in experiment [15] was inactive. Also, the Potency result in [2], in experiment [3], in [4], in experiment [6], in experiment [7] and in experiment [8] was “inactive” throughout. Also, the Potency entry (in experiment [9]; in [10]; in [12]; in [13]; in [14]; with Aromatase (Homo sapiens)) was “inactive” in each case.

As to `NC(N)=NS(=O)(=O)c1ccc(N)cc1`, the compound was called inactive in experiment [1], in experiment [5], in experiment [17], in experiment [19], in experiment [11] and in experiment [15]. The Potency entry in experiment [2], in experiment [3], in experiment [4], in experiment [16], in experiment [18] and in [7] was “inactive” each time. In addition, the Potency result in [8], in experiment [9], in experiment [10], in [12], in experiment [13] and in [14] was “inactive” in each case. In addition, in the experiment with Aromatase (Homo sapiens), the Potency entry is “inactive”.

Regarding `CN1[C@@H]2CC[C@H]1CC(NC(=O)n1c(=O)[nH]c3ccccc31)C2` (stereo partly drawn), the compound was classed as inactive in experiment [1], in experiment [5], in experiment [17], in experiment [19], in [11] and in [15]. The Potency result in [2], in [3], in experiment [4], in experiment [16], in [18] and in experiment [6] was “inactive” in each case. For the same compound, the Potency result (in [10]; in experiment [12]; in experiment [13]; in experiment [14]; with Aromatase (Homo sapiens)) was “inactive” in each case.

As to `CC(=O)O[C@H](CC(=O)[O-])C[N+](C)(C)C`, the outcome in experiment [1], in experiment [5], in experiment [11] and in [15] was inactive. Further, the Potency entry in experiment [2], in experiment [3], in experiment [4], in [6], in experiment [7] and in experiment [8] was “inactive” throughout. Also, the Potency entry (in experiment [9]; in experiment [10]; in experiment [12]; in experiment [13]; in experiment [14]; with Aromatase (Homo sapiens)) was “inactive” in each case.

As to `CCO[Si](CCCN=C=O)(OCC)OCC`, the compound was classed as inactive in [1], in [5] and in experiment [15]. In addition, the Potency result in experiment [2], in experiment [3], in experiment [4], in experiment [6], in experiment [7] and in [8] was “inactive” each time. For the same compound, the Potency entry (in [9]; in [10]; in experiment [12]; in experiment [13]; in [14]; with Aromatase (Homo sapiens)) was “inactive” each time.

For `CC(C)=CCC/C(C)=C/C(=O)O`, the result in experiment [1], in experiment [5], in [11] and in experiment [15] was inactive. Besides, the Potency entry in experiment [2], in experiment [3], in [4], in experiment [6], in experiment [7] and in experiment [8] was “inactive” in each case. Moreover, the Potency entry (in experiment [9]; in experiment [10]; in experiment [12]; in [13]; in experiment [14]; in the experiment with Aromatase (Homo sapiens)) was “inactive” each time.

Regarding `Cc1c(C)n(CCN(C)C)c2ccc(C(=O)OCCN(C)C)cc12`, the result in [1], in experiment [5] and in [11] was inactive. For the same compound, the Potency in experiment [2] was 11.9 µM (active); in experiment [3], 7.5 µM (active); in experiment [4] it was 13.3 µM (active); in experiment [7], 26.6 µM (active); in experiment [8], 21.1 µM (active). For the same compound, the Potency entry (in experiment [6]; in [9]; in experiment [10]; in [12]; with Aromatase (Homo sapiens)) was “inactive” each time.

With `Nc1nc2c(ncn2CCC(CO)CO)c(=O)[nH]1`, the compound was classed as inactive in [1], in [5], in experiment [11] and in experiment [15]. In addition, the Potency was 3.35 µM (active) in [2], 5.96 µM (active) in experiment [3] and 5.96 µM (active) in experiment [4]. Moreover, the Potency entry in experiment [6], in [7], in experiment [8], in experiment [9], in experiment [10] and in experiment [12] was “inactive” in each case. Further, the Potency entry (in experiment [13]; in [14]; with Aromatase (Homo sapiens)) was “inactive” in each case.
